Reference: PubChem BioAssay
“And” between values parts separate entries of the source, which are not always exact repeats. Equal entries are not always repeated. Records with an inconclusive call do not appear. The source made the active and inactive calls. Unless noted, no stated cut-off is given here; in the data, active means inhibition above about 80%; inactive means the rest.

Key:
[1] = P. berghei load reduction in hepatocytes – cell-based, HepG2, luciferase luminescence, HepG2 viability, primary screen (AID 624349; in the data active means parasite load remaining mostly below about 12%, no sharp cut-off; inactive means mostly above about 10%;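 further: 100% = mean of DMSO negative control wells on the same plate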); settings: P. berghei liver stage in HepG2, luciferase luminescence, concentration not given here; parasite load remaining: stronger effect = lower value; viability: measured here: HepG2 viability without parasites
[2] = growth inhibition, single agents and combos, CRL2098, cell-based, BGB or cisplatin IC20 combos, synergistic combos for chromothripsis tumors (AID 1671454); settings: CRL2098 osteosarcoma cells, drug combinations, stronger effect = higher value;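 further: cells exposed for 96 h before readout; 0% = vehicle DMSO and 100% = killing by high DMSO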
[3] = growth inhibition, single agents and combos, HD-MB03, cell-based, BGB or cisplatin IC20 combos, synergistic combos for chromothripsis tumors (AID 1671455; in the data active means inhibition above about 83%;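 further: 0% = vehicle DMSO and 100% = high DMSO as cytotoxic control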); settings: HD-MB03 medulloblastoma cells, stronger effect = higher value
[4] = growth inhibition, single agents and combos, UWB1.289, cell-based, BGB or cisplatin combos, synergistic combos for chromothripsis tumors (AID 1671456); settings: UWB1.289 ovarian carcinoma cells, stronger effect = higher value;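 further: cells exposed to compound for four days; 0% = vehicle DMSO and 100% = killing by high DMSO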
[5] = growth inhibition, single agents and combos, LFS_MB_2R, cell-based, cisplatin combos, synergistic combos for chromothripsis tumors (AID 1671457); settings: LFS_MB_2R medulloblastoma cells, stronger effect = higher value;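 further: cells exposed to compound for four days before readout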
[6] = UWB1.289_BRCA1 ovarian cancer growth, cell-based, BGB or cisplatin combinations (AID 1671459); settings: UWB1.289 BRCA1 ovarian carcinoma, drug combinations, stronger effect = higher value
[7] = drug combination toxicity in non-malignant astrocytes – cell-based, BGB or cisplatin IC20 combos, cytotoxicity control for chromothriptic childhood tumor combination screen (AID 1671460); settings: Human astrocytes, viability inhibition, drug combinations, at 0.5 µM, stronger effect = higher value;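 further: cells exposed to compounds for 96 hours before viability readout; 0% = vehicle and 100% = killing control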
[8] = compounds altering circadian rhythm period length – cell-based, LOPAC library, luminescence reporter (AID 2774; call rule not given here;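 further: values are relative to mean of DMSO wells on each plate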); settings: circadian reporter cells, at 7 µM, actives lie on both sides
[9] = viability loss in pontine glioma line – cell-based, SU-DIPG-XIII, MIPE5.0, CellTiter-Glo, qHTS, dose response (AID 1347064; cut-off not given, nearly all actives have AC50 up to about 23 µM); settings: CellTiter-Glo ATP luminescence
[10] = tested on: Neuropilin-2 / VEGF-C interaction (human); experiment: small molecules blocking Neuropilin-2/VEGF-C interaction – biochemical, microplate binding format, z-score (AID 743281; call rule not given here); settings: microplate NRP2/VEGF-C binding assay; stronger effect = lower value
[11] = tested on: Aerobactin synthetase IucA (Klebsiella pneumoniae); experiment: inhibition of K. pneumoniae IucA enzyme – biochemical, Tocris library, absorbance (AID 1345561; call rule not given here;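 further: 100% = enzyme without compound and 0% = no enzyme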); settings: purified IucA enzyme assay, absorbance (OD) read-out; stronger effect = lower value;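 tested at 8 µM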
[12] = target: ATP-dependent translocase ABCB1 (Homo sapiens) (UniProt P08183); experiment: P-glycoprotein substrate transport blockade – cell-based (AID 377; in the data active means fluorescence slope change above about 50%); settings: MDR1-expressing cells, fluorescent substrate accumulation slope; stronger effect = higher value; concentration not given here
Chain of ATP-dependent translocase ABCB1 (Homo sapiens) (P08183 whole entry, looked up): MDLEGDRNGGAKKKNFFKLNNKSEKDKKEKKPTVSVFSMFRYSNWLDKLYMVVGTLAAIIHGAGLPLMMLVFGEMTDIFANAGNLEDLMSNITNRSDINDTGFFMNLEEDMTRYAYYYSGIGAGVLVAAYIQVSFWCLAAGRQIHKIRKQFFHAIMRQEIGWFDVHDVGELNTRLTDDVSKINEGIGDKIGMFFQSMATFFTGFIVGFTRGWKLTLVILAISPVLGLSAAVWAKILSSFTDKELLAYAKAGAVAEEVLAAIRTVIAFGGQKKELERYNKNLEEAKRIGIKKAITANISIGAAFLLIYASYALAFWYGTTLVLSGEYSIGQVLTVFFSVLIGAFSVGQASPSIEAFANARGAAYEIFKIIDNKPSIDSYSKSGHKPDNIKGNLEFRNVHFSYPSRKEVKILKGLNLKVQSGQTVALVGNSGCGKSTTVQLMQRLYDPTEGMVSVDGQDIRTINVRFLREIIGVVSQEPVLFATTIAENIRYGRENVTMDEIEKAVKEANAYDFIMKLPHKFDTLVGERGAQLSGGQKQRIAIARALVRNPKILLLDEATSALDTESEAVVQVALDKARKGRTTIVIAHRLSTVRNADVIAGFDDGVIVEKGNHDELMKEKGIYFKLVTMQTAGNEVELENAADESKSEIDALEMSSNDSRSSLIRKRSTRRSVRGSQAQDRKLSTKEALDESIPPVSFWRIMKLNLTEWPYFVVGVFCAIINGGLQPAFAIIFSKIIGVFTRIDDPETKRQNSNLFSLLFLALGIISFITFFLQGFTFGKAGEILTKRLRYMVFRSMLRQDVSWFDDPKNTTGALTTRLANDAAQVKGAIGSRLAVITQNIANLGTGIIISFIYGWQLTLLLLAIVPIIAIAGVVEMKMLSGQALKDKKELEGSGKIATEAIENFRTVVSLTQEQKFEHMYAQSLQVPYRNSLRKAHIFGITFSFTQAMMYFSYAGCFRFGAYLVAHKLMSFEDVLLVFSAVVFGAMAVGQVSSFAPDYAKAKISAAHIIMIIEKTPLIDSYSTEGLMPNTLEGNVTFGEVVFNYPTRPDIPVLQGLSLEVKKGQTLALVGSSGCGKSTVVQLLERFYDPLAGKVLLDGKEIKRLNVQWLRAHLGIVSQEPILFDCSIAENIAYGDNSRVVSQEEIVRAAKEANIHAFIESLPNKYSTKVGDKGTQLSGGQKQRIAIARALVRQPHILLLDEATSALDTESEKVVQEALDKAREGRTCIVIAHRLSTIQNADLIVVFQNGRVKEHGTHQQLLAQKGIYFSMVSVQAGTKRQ

[13] = chitosan synthesis blockers in C. neoformans – flow cytometry, Cibacron Brilliant Red staining (AID 1347148; call rule not given here;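 further: compound exposure lasted three days at 37 degrees C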); settings: Cryptococcus neoformans chitosan, stronger effect = lower value; at 99.1 µM unless noted
[14] = compounds altering HSF1 focus formation in cells – imaging, Selleck Cancer Library (AID 1347162; in the data active means plate-normalised HSF1 focus index below about 0.46); settings: human cells, HSF1 nuclear foci imaging, at 10 µM; SSMD: measured here: HSF1 foci SSMD mean; cell count: measured here: cell number; plate-normalised HSF1 focus index: stronger effect = lower value
[15] = measured here: combination with BGB at IC20, at 0.5 µM
[16] = measured here: combination with cisplatin at IC20, at 0.5 µM
[17] = measured here: combo with BGB at IC20, at 0.5 µM
[18] = measured here: combo with cisplatin at IC20, at 0.5 µM
[19] = measured here: inhibition with BGB combination, at 0.05 µM
[20] = measured here: inhibition with cisplatin combination, at 0.05 µM
[21] = measured here: combination with cisplatin, at 0.5 µM
[22] = measured here: combination with cisplatin, at 5 µM
[23] = BGB combination, concentration series, at 5 µM
[24] = cisplatin combination, concentration series, at 5 µM
[25] = measured here: combo with BGB IC20
[26] = measured here: combo with cisplatin IC20

For `S=c1nc[nH]c2nc[nH]c12`, the parasite load remaining [1] was 27.1% (inactive) and 38.1% (inactive) and 20.6% (inactive), the viability [1] was 73.4% and 55.1% and 57.4% and the inhibition ([2]; at 0.5 µM) was -2.69% (inactive) and -57.6% (inactive) and -53.9% (inactive). The inhibition [2, 15] was -5.16% and -41% and -65.5%, the inhibition [2, 16] was -32% and -63.9% and -65.9% and the inhibition ([3]; at 0.5 µM) was -4.55% (inactive) and -3.29% (inactive) and -17.6% (inactive). The inhibition [3, 17] was -4.3% and -15.6% and -16.3%, the inhibition [3, 18] was -5.54% and 2.44% and -26.8% and the inhibition ([4]; at 0.5 µM) was 57.7% (inactive) and 56.2% (inactive) and 56.1% (inactive). The inhibition [4, 19] was -14.8% and -13.6% and -15.6%, the inhibition [4, 20] was -7.08% and -3.38% and -9.93% and the inhibition ([5]; at 0.5 µM) was -7.19% (inactive) and -1.38% (inactive) and -2.98% (inactive). For the same compound, the inhibition [5, 21] was -15.5% and -27.1% and 4.18%, the inhibition [5, 22] was -9.32% and -12.4% and -4.44% and the inhibition [6, 23] was 95.7% and 91.5% and 93.1%. For the same compound, the inhibition ([6]; at 0.5 µM) was 63.6% (inactive) and 53.4% (inactive) and 47.8% (inactive), the inhibition [6, 24] was 100% and 93.5% and 94.9% and the inhibition [7] was 13.8% (inactive) and -4.07% (inactive) and -10.8% (inactive). For the same compound, the inhibition [7, 25] was 14.2% and -8.32% and -0.26% and the inhibition [7, 26] was 3.43% and 3.12% and -27.4%.

With `CC(C[N+](C)(C)C)OC(N)=O` (stereo not given) the period change [8] was -0.04 h (inactive).

In the case of `CC(COc1ccccc1)N(CCCl)Cc1ccccc1` (stereo not given), the period change [8] is reported as 0.03 h (inactive) and the outcome [9] is reported as “inactive”.

For `CC1(C)O[C@@H]2[C@@H](CO[C@@]3(COS(N)(=O)=O)OC(C)(C)O[C@@H]23)O1`, the parasite load remaining [1] was 169% (inactive) and 59.3% (inactive) and 91.8% (inactive), the viability [1] was 90.1% and 108% and 69.4% and the z-score [10] was -1.38 (inactive). The remaining activity [11] was 121% (inactive).

With `CCCc1nc2c(C)cc(-c3nc4ccccc4n3C)cc2n1Cc1ccc(-c2ccccc2C(=O)O)cc1` the z-score [10] was -0.492 (inactive) and the outcome [9] was “inactive”.

For `CC1=C(/C=C/C(C)=C/C=C/C(C)=C/C(=O)O)C(C)(C)CCC1`, the fluorescence slope change [12] was 101% (active), the period change [8] was 0.355 h (inactive) and the remaining activity [11] was 104% (inactive). The fold fluorescence [13] was 4.11 [at 10 µM] (inactive).

With `O=c1[nH]cnc2[nH]ncc12` the period change [8] was 0.19 h (inactive), the parasite load remaining [1] was 54% (inactive) and 101% (inactive) and 124% (inactive) and the viability [1] was 90.8% and 70.7% and 94.2%. The outcome [9] was “inactive”.

For `N[C@@H](Cc1cc(I)c(Oc2cc(I)c(O)c(I)c2)c(I)c1)C(=O)O`, the fluorescence slope change [12] was 62.7% (active) and the outcome [9] was “inactive”.

For `COc1c(N2CCNC(C)C2)c(F)cc2c(=O)c(C(=O)O)cn(C3CC3)c12` (stereo not given), the inhibition ([2]; at 0.5 µM) was -43.6% (inactive) and -34.5% (inactive), the inhibition [2, 15] was -42.5% and -87.3% and the inhibition [2, 16] was -71.8% and 0.194%. The inhibition ([3]; at 0.5 µM) was -13.9% (inactive) and 3.18% (inactive), the inhibition [3, 17] was -14.1% and 5.19% and the inhibition [3, 18] was -19.6% and 0.97%. The inhibition ([4]; at 0.5 µM) was -2.27% (inactive) and 6.63% (inactive), the inhibition [4, 19] was -7.46% and -0.326% and the inhibition [4, 20] was -30.7% and -0.886%. The inhibition ([5]; at 0.5 µM) was -11.1% (inactive) and 6.57% (inactive), the inhibition [5, 21] was -12.5% and 9.12% and the inhibition [5, 22] was -5.47% and -26.4%. For the same compound, the inhibition [6, 23] was -10.3% and 3.45%, the inhibition ([6]; at 0.5 µM) was -4.22% (inactive) and 5.59% (inactive) and the inhibition [6, 24] was -1.48% and 7.21%. The inhibition [7] was -3.01% (inactive) and 1.57% (inactive), the inhibition [7, 25] was -5.37% and 4.53% and the inhibition [7, 26] was -9.08% and 0.874%.

With `CN=C(NC#N)NCCSCc1nc[nH]c1C` the period change [8] was 0.115 h (inactive) and the remaining activity [11] was 118% (inactive).

With `CCCCNc1cc(C(=O)O)cc(S(N)(=O)=O)c1Oc1ccccc1` the fluorescence slope change [12] was 105% (active), the period change [8] was 0.11 h (inactive) and the outcome [9] was “inactive”. For the same compound, the fold fluorescence [13] was 4.08 [at 137.2 µM] (inactive).

For `CC1=NS(=O)(=O)c2cc(Cl)ccc2N1`, the fluorescence slope change [12] was 82.3% (active), the period change [8] was 0.13 h (inactive) and the z-score [10] was -0.142 (inactive). For the same compound, the remaining activity [11] was 104% (inactive) and the fold fluorescence [13] was 4.83 [at 216.8 µM] (inactive).

With `CC(C)Cc1ccc(C(C)C(=O)O)cc1` (stereo not given) the period change [8] was 0.16 h (inactive) and the outcome [9] was “inactive”.

For `COc1ccccc1OCCNCC(O)COc1cccc2[nH]c3ccccc3c12` (stereo not given), the parasite load remaining [1] was 91.3% (inactive) and 56.7% (inactive) and 56.6% (inactive), the z-score [10] was 1.06 (inactive) and the remaining activity [11] was 112% (inactive).

In the case of `CC(=O)OCC(CCn1cnc2cnc(N)nc21)COC(C)=O`, the z-score [10] is reported as -0.315 (inactive), the inhibition ([2]; at 0.5 µM) is reported as -1.73% (inactive) and the inhibition [2, 15] is reported as -9.88%. For the same compound, the inhibition [2, 16] was -30.1%, the inhibition ([3]; at 0.5 µM) was -9.43% (inactive) and the inhibition [3, 17] was -6.57%. For the same compound, the inhibition [3, 18] was -14.8%, the inhibition ([4]; at 0.5 µM) was 5.6% (inactive) and the inhibition [4, 19] was -6.88%. For the same compound, the inhibition [4, 20] was -9.39%, the inhibition ([5]; at 0.5 µM) was -19.1% (inactive) and the inhibition [5, 21] was -22.6%. The inhibition [5, 22] was -72.7%, the inhibition [6, 23] was -1.67% and the inhibition ([6]; at 0.5 µM) was -3.29% (inactive). The inhibition [6, 24] was 11.9%, the inhibition [7] was 8.43% (inactive) and the inhibition [7, 25] was 10.6%. The inhibition [7, 26] was -5.87%.

With `O=C(C1CCCCC1)N1CC(=O)N2CCc3ccccc3C2C1` (stereo not given) the period change [8] was 0.13 h (inactive) and the outcome [9] was “inactive”.

For `N[C@@H]1CONC1=O`, the period change [8] was 0.11 h (inactive), the z-score [10] was -0.138 (inactive) and the outcome [9] was “inactive”.

With `O=C(O)c1cc(=O)c2c(OCC(O)COc3cccc4oc(C(=O)O)cc(=O)c34)cccc2o1` the outcome [9] was “inactive”.

For `CCN(Cc1ccncc1)C(=O)C(CO)c1ccccc1` (stereo not given), the fluorescence slope change [12] was 82.5% (active), the period change [8] was 0.035 h (inactive) and the remaining activity [11] was 104% (inactive).

In the case of `O=C(O)CCCc1ccccc1`, the parasite load remaining [1] is reported as 61.6% (inactive) and 72.5% (inactive), the viability [1] is reported as 96.6% and 102% and the remaining activity [11] is reported as 106% (inactive). For the same compound, the SSMD [14] was 2.46, the cell count [14] was 7000 and the plate-normalised HSF1 focus index [14] was 1.14 (inactive). The inhibition ([2]; at 0.5 µM) was -56.1% (inactive), the inhibition [2, 15] was -54.3% and the inhibition [2, 16] was -68.3%. For the same compound, the inhibition ([3]; at 0.5 µM) was -7.96% (inactive), the inhibition [3, 17] was -7.07% and the inhibition [3, 18] was -7.42%. The inhibition ([4]; at 0.5 µM) was -4.79% (inactive), the inhibition [4, 19] was -17.3% and the inhibition [4, 20] was -13.9%. For the same compound, the inhibition ([5]; at 0.5 µM) was -17.8% (inactive), the inhibition [5, 21] was -17.8% and the inhibition [5, 22] was -56.2%. For the same compound, the inhibition [6, 23] was 3.17%, the inhibition ([6]; at 0.5 µM) was -1.28% (inactive) and the inhibition [6, 24] was 25.2%. For the same compound, the inhibition [7] was 2.17% (inactive), the inhibition [7, 25] was -14.8% and the inhibition [7, 26] was -0.734%.
